Assay results from ChEMBL document CHEMBL3988442, “University of Dundee, Small-Polar-MMV Screening Library” (2021).
The campaign covered roughly 48,000 compounds. About 13,000 (27%) showed an effect of 50% or more. This is one part of the list.

test system: Wolbachia pipientis; experiment: Anti-Wolbachia Cell-Based Screen; assay type: functional; set-up: scale not given: in the data most compounds retested in dose-response had high values; conditions: 5 µM

Which “Percent Effect” value does the source give for O=C(Cn1cnc(NC(=O)CC2CCCC2)n1)NCc1ccccc1 here?
Its value is -4.841%.

For CN(C)CCOCC1CN(CC2CCOCC2)Cc2nnn(C)c21.O=C(O)C(F)(F)F.O=C(O)C(F)(F)F (stereo not given), which “Percent Effect” value is on record?
The value was 0.5849%.

Which “Percent Effect” value does the source give for CCN(Cc1ccncc1)C1CCCN(C/C=C/c2ccc(F)cc2)C1 (stereo not given) here?
The value was 3.422%.

Nc1ncnc2c1ncn2[C@H]1CCN(Cc2ccsc2)CC[C@@H]1O was tested. Which “Percent Effect” value did it give?
Its value is 125.5%.

COCCN1CC2(CCN(Cc3ccco3)CC2)c2ccccc21 was tested. Which “Percent Effect” value did it give?
Its value is -16.07%.

Which “Percent Effect” value does the source give for O=C(O)C(F)(F)F.O=C1N(CC2CC2)CCC12CCN(CC1CC1)CC2 here?
The value was 11.64%.

For CCOCC(=O)N1C[C@@H](NC(C)=O)[C@H](c2ccc(OC)cc2)C1, which “Percent Effect” value is on record?
Its value is 0.296%.

With CCNC(=O)c1cnc(Cc2ccc(F)cc2)s1 as the compound, how does the “Percent Effect” value read?
Its value is -2.208%.

How did the “Percent Effect” value turn out when CCN(CCc1nccs1)C(=O)c1ncoc1C was run?
The value was -4.771%.

For CCCS(=O)(=O)N1CCO[C@H]2[C@H](OCc3ccccn3)CC[C@@H]21.O=C(O)C(F)(F)F, which “Percent Effect” value is on record?
The value was -14.38%.

How did the “Percent Effect” value turn out when CN(CCO)c1ncc(-c2ccc(NC(=O)[C@@H]3CCCCN3)cc2)cn1 was run?
The value was 112.4%.

With O=C(O)C(F)(F)F.c1coc(CN2Cc3ccnn3CC(COCC3CC3)C2)c1 (stereo not given) as the compound, how does the “Percent Effect” value read?
The value was 5.412%.

How did the “Percent Effect” value turn out when O=C(c1cnn2c1OCCC2)N1CCC(Cc2ccccc2)CC1 was run?
Its value is 143.8%.

Which “Percent Effect” value does the source give for Cc1cnc(N2CCC3(CC2)CC3CNC(=O)N(C)C)nc1 (stereo not given) here?
The value was -2.686%.

Cc1cccnc1[C@H](C)NC(=O)Cc1cc2c(cc1Cl)OCCO2 was tested. Which “Percent Effect” value did it give?
Its value is 3.322%.

For CC(=O)N1CC[C@@H]2CN(Cc3cccc(Cl)c3)S(=O)(=O)[C@@H]2CC1, which “Percent Effect” value is on record?
Its value is -7.404%.

How did the “Percent Effect” value turn out when COc1ccc(Cc2ncc3c(n2)CN(C(=O)C(C)(C)OC)C3)cc1 was run?
Its value is 70.44%.

How did the “Percent Effect” value turn out when O=S(=O)(N1CCCCC1)N1CCOC2(CCCC2)C1 was run?
Its value is -3.647%.

For CS(=O)(=O)CCN1CCSCC1c1ccc(Cl)cc1 (stereo not given), which “Percent Effect” value is on record?
Its value is -3.973%.

Cc1ccc(C(O)CNC(=O)NCc2nc(C)cs2)cc1 (stereo not given) was tested. Which “Percent Effect” value did it give?
The value was -27.45%.

Which “Percent Effect” value does the source give for CN(C)C1CCC2(CCN(Cc3nccn3C)CC2)c2ccccc21.O=C(O)C(F)(F)F.O=C(O)C(F)(F)F (stereo not given) here?
Its value is 100.5%.

With CSCc1cc(F)ccc1CNCc1ncc[nH]1 as the compound, how does the “Percent Effect” value read?
Its value is 108.7%.

With CN1CCCC2(CC1)CCN(C(=O)CCc1ccccc1F)CC2 as the compound, how does the “Percent Effect” value read?
The value was -19.97%.

How did the “Percent Effect” value turn out when O=C(c1cnc(COc2ccccc2)nc1O)N1CCOCC1 was run?
Its value is 1.405%.

Which “Percent Effect” value does the source give for CC(C)N1CCC(c2cccc(C(=O)N(C)C)n2)CC1 here?
Its value is 126.2%.

How did the “Percent Effect” value turn out when COc1ccc(-n2cccn2)c(CN2CCOCC(CN(C)C)C2)c1 (stereo not given) was run?
Its value is -24.66%.

Which “Percent Effect” value does the source give for c1ccc(OCCSC2=NCCN2)cc1 here?
The value was -0.348%.

With CC(C(=O)N1CCCC1)n1nc(-c2cccs2)cc(N)c1=O (stereo not given) as the compound, how does the “Percent Effect” value read?
Its value is 96.9%.

Which “Percent Effect” value does the source give for O=C(c1ccnc(CC2COc3ccccc3C2)c1)N1CCCC1 (stereo not given) here?
The value was 99.57%.

With Cc1cnn(CC2CCCCN2CCCS(N)(=O)=O)c1 (stereo not given) as the compound, how does the “Percent Effect” value read?
The value was -7.264%.

For Cc1c(CN2CC[C@@H](N3CCC(O)CC3)[C@H](O)C2)[nH]c2ccc(F)cc12, which “Percent Effect” value is on record?
The value was 105.6%.

Which “Percent Effect” value does the source give for O=C1NCC[C@]12CN(Cc1ccsc1)C[C@H]2c1ccccc1 here?
Its value is 6.958%.

c1cc(CNCC2CNc3ccnn3C2)cc(OC2CCCCC2)n1 (stereo not given) was tested. Which “Percent Effect” value did it give?
Its value is 87.88%.

For COc1ccccc1OC1(C(=O)O)CCN(c2ncnc(C)c2C)CC1, which “Percent Effect” value is on record?
The value was -46.26%.

Which “Percent Effect” value does the source give for N#Cc1cnn(-c2ccc(C(=O)Nc3ccccn3)cc2)c1N here?
Its value is 2.958%.
